According to PubChem BioAssay AID1159580 (chemical genetic matrix, 2015):
Among all 5,500 compounds or so, about 2,000 (36%) were called active. Roughly 18% stayed inconclusive and do not appear here. Cut-off read from the data, not from the text of the source: active = normalized growth mostly below about 0.91 (no sharp cut-off); inconclusive = no clear call, values can overlap the other calls; inactive = mostly above about 0.92. The list shows a part of the results.

Test: chemical genetic growth profiling, strain panel (AID 1159580);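 note: tested at 20 µM; growth read once vehicle control cultures reached saturation at 30 °C; 1 = growth at the plate median or of vehicle wells; lower values mean less growth of the strain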
Settings: S. cerevisiae deletion strains, growth OD

Measured: normalized growth

Clc1ccc(Cn2c(CN3CCCC3)nc3ccccc32)cc1
inactive: locus YAL040C, strain CLN3, stronger effect = lower value 1.01 | locus YCL061C, strain MRC1 (second series), stronger effect = lower value 0.996 | locus YDR150W, strain NUM1, stronger effect = lower value 0.996 | locus YDR363W, strain ESC2, stronger effect = lower value 0.999 | locus YER002W, strain NOP16, stronger effect = lower value 1.01 | locus YNL128W, strain TEP1, stronger effect = lower value 1.04 | locus YNL175C, strain NOP13, stronger effect = lower value 1.02 | locus YNL197C, strain WHI3, stronger effect = lower value 1.04 | locus YNL224C, strain SQS1, stronger effect = lower value 1.02 | locus YNL322C, strain KRE1, stronger effect = lower value 0.989 | locus YOR083W, strain WHI5 (second series), stronger effect = lower value 1.02 | locus YPL055C, strain LGE1, stronger effect = lower value 0.932
